This is a sample that favours compounds with a hit; in the whole collection about 9.2% have one here.
Rab9 prom act – activates the Rab9 promoter | Huh7 Rab9 promoter-luciferase reporter, luminescence, 24 h | Potency, µM (top dose mostly 9.22 µM), without a hit: at the highest dose activation, negative = inhibition, hits mostly activators | 320,000 compounds, 2.8% hits | AID 485297; further: % of control where 0% means no effect; nearly all actives have a fitted effect of over 60% in size
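Measured in stably transfected Huh7 cells bearing a Rab9 promoter–luciferase construct: 24 h compound treatment at 37 °C, followed by luminescence detection.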
NPC1 promoter act – activates the NPC1 promoter; Huh7 NPC1 promoter luciferase reporter, 24 h; Potency, µM (doses to about 9.22 µM), for the others: top-dose activation, actives largely listed as activators; 320,000 compounds, 2.4% hits; further: % of control where 0% means no effect; nearly all actives have a fitted effect of over 60% in size
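Compounds in DMSO were transferred onto Huh7 NPC1-luciferase reporter cells pre-incubated 2 h; after 24 h at 37 °C, Amplite reagent was dispensed and luminescence recorded 10 min later.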
ELG1 genotoxic – genotoxicity induction in ELG1-luciferase HEK293T cells. HEK293T ELG1-luciferase reporter, luminescence, 16 h. Potency, µM (top dose mostly 46 µM), for the others: top-dose activity change, positive = activation, hits mostly activators. 330,000 compounds, 1.3% hits; further: % of control where 0% means no effect; nearly all actives have a fitted effect of over 60% in size
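16 hr compound incubation (37 °C, 5% CO2) of HEK293T cells carrying luciferase-tagged ELG1; luciferase then measured by ONE-Glo luminescence after 30 min at RT.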
SMN2 splice up – increases expression of the SMN2 splice variant | Potency, µM (titrated, usually from 46.1 µM), without a hit: top-dose activity change, positive = activation, actives largely listed as activators | HEK293 SMN2-luciferase splicing reporter, luminescence, 30-36 h | AID 1458 | 210,000 compounds, 2.8% hits; further: % of control where 0% means no effect; nearly all actives have a fitted effect of over 55% in size
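qHTS luciferase splicing reporter: luminescence rises when SMN2 exon 7 is included in transfected HEK293 cells. Compound exposure lasted 30-36 h at 37C, with 4.5 mM final sodium butyrate as control, followed by a ONE-Glo read.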
FLuc modulator – firefly luciferase modulation, counter-screen for miR-21 project | 360,000 compounds, 6.9% hits | P08659 | purified FLuc, Km substrates, luminescence inhibition | Potency, µM (highest dose often 57.5 µM), for the others: at the highest dose activity change, negative = inhibition, hits mostly inhibitors | AID 588342;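 further: plate controls were vehicle for no effect and reference inhibitor for full effect; nearly all actives have a fitted effect of over 55% in size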
Target sequence (P08659 whole entry, looked up): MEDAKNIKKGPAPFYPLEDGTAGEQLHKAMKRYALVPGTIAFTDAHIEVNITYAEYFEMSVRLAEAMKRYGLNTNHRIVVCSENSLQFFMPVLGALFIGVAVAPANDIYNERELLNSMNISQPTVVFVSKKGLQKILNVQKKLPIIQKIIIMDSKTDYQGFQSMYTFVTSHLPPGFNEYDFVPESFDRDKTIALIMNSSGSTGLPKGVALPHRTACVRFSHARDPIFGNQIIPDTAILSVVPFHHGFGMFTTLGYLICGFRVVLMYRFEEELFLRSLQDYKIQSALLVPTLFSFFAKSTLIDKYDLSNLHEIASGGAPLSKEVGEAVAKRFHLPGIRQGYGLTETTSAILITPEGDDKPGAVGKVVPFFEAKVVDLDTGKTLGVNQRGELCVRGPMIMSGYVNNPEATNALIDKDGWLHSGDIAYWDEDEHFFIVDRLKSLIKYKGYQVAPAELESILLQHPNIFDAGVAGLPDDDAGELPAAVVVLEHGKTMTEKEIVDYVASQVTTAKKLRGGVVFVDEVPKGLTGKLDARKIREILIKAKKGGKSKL
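Purified P. pyralis luciferase, 10 nM final, with Km-level 10 uM D-luciferin and 10 uM ATP in 50 mM Tris acetate pH 7.5, 10 mM Mg acetate, 0.01% Tween-20, 0.05% BSA; 6-point qHTS titration about 60 µM downward; luminescence read.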
ELG1 DNA repair – inhibitors of ELG1-dependent DNA repair in HEK293T cells; AID 504467; HEK293T ELG1-luciferase reporter, luminescence, 16 h; DNA damage induced by 5-fluorouridine; Potency, µM (series often up to 46.1 µM), without a hit: at the highest dose activity change, negative = inhibition, hits mostly inhibitors; 330,000 compounds, 2.3% hits; further: on the % scale 0 is the no-effect control and ±100 the full control effect; nearly all actives have a fitted effect of over 55% in size
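DMSO vehicle served as the neutral condition. Each well held 2,000 cells given 5-fluorouridine plus compound; after 16 hr at 37 °C/5% CO2, ONE-Glo was added and luciferase measured 30 min later.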
Starred values were filed as active, the others as inactive; [ ] = another dose, or the depositor's remark. The call rests on the fitted dose curve; in most records, active means well fitted curve in the direction sought with a large enough effect; inconclusive means small, poorly fitted or top-dose-only effect, or another doubt; inactive means no such curve, though single readings can be large; an effect the other way counts as inactive or inconclusive. Potency means the concentration at half of the fitted maximal effect.

Screening O=C(Nc1ccccc1N1CCCCC1)c1ccc(F)c(S(=O)(=O)N2CCOCC2)c1 returned Rab9 prom act -6.3%, NPC1 promoter act -4.6%, ELG1 genotoxic -6.4%, FLuc modulator 2.8% and ELG1 DNA repair 13µM*.
Screening Cn1cccc1-c1cc(C(=O)N/N=C/c2cccc(O)c2)[nH]n1 returned Rab9 prom act -1.8%, NPC1 promoter act -2.4%, ELG1 genotoxic 21.5%, SMN2 splice up 15.3%, FLuc modulator inconclusive and ELG1 DNA repair -10.7%.
Screening Nc1cccc(-c2cc3ccccc3oc2=O)c1 returned Rab9 prom act -1.2%, NPC1 promoter act 15.3%, ELG1 genotoxic inconclusive, SMN2 splice up 21.7%, FLuc modulator 19µM* and ELG1 DNA repair inconclusive.
Cc1nnc(SCC(=O)Nc2ccc3c(c2)OCCO3)s1 was read as Rab9 prom act -0.1%, NPC1 promoter act 4.7%, ELG1 genotoxic 1.5%, SMN2 splice up 1.0%, FLuc modulator inconclusive and ELG1 DNA repair 4.7%.
Screening CC(=O)Oc1ccc2c(c1)C(=O)c1ccccc1CO2 returned Rab9 prom act 6.8%, NPC1 promoter act 1.1%, ELG1 genotoxic inconclusive, SMN2 splice up -32.3%, FLuc modulator 4.78µM* and ELG1 DNA repair inconclusive.
COc1cc(/C=C(\C#N)c2nc3ccc(C)cc3[nH]2)ccc1OCc1ccc(C)cc1 was read as SMN2 splice up -5.7% and FLuc modulator 0.2%.
`COc1ccc(OCC(=O)N2c3ccccc3CC2C)c([N+](=O)[O-])c1` (stereo not given) gave ELG1 genotoxic -0.4% and ELG1 DNA repair inconclusive.
Clc1ccc(NCc2cccnc2)cc1 was read as Rab9 prom act 8.2%, NPC1 promoter act -4.5%, ELG1 genotoxic 2.6%, FLuc modulator -6.4% and ELG1 DNA repair 6.9%.
For O=C(CS(=O)(=O)c1ccccc1)Nc1ccccn1 the results were Rab9 prom act -4.6%, NPC1 promoter act -2.8%, ELG1 genotoxic 2.1%, SMN2 splice up 4.8%, FLuc modulator 0.6% and ELG1 DNA repair 0.6%.
Cc1ccc(-n2ncc3c(NC4CCCCC4)ncnc32)cc1Cl was read as FLuc modulator 1.07µM*.
Screening CC(=O)Oc1ccccc1C(=O)O returned Rab9 prom act 2.2%[46.1 µM], NPC1 promoter act 0.3%[46.1 µM] and SMN2 splice up 20.1%.
`CC(C)C(=O)Nc1c2c(nn1-c1ccc(F)cc1)CSC2` gave Rab9 prom act 1.8%, NPC1 promoter act -3.2%, ELG1 genotoxic 0.2%[9.26 µM], FLuc modulator 0.8% and ELG1 DNA repair 24.7%.
O=C(/C=C\Nc1ccc2c(c1)OCO2)c1ccc2c(c1)OCO2 was read as Rab9 prom act 0.794µM*, NPC1 promoter act 3.98µM*, ELG1 genotoxic 2.31µM*, SMN2 splice up inconclusive, FLuc modulator 0.135µM* and ELG1 DNA repair inconclusive.
Cc1ccc2c(c1)nnn2C1CCN(CC(=O)N(c2ccccc2)c2ccccc2)CC1 was read as Rab9 prom act -5.5%, NPC1 promoter act -8.7%, ELG1 genotoxic -13.1%, FLuc modulator -0.6% and ELG1 DNA repair 16.4µM*.
`C(=N\Nc1nc2ccccc2[nH]1)/c1cccc2nccnc12` gave Rab9 prom act -4.0%, NPC1 promoter act -4.7%, ELG1 genotoxic inconclusive, FLuc modulator inconclusive and ELG1 DNA repair inconclusive.
O=C(Nc1ccccc1[N+](=O)[O-])c1cccc(N2C(=O)CCC2=O)c1 was read as Rab9 prom act 17.4%, NPC1 promoter act 12.2%, ELG1 genotoxic 4.5%, FLuc modulator inconclusive and ELG1 DNA repair 18.6%.
Screening Cn1c(SCC(=O)c2ccccc2)nnc1-c1ccco1 returned Rab9 prom act inconclusive, NPC1 promoter act 26.1%, ELG1 genotoxic inconclusive, SMN2 splice up 14.3%, FLuc modulator 21.3µM* and ELG1 DNA repair inconclusive.
Screening Cc1cc(C(=O)Cn2nc(C(=O)O)c3ccccc3c2=O)c(C)n1CCc1ccc(Cl)cc1 returned Rab9 prom act 2.5%, NPC1 promoter act -5.7%, ELG1 genotoxic -16.8%, SMN2 splice up -20.2%, FLuc modulator -12.3% and ELG1 DNA repair 8.2µM*.
`COc1ccc(/C(C)=N/Nc2nccnc2Cl)cc1` gave Rab9 prom act 1.78µM*, NPC1 promoter act inconclusive, ELG1 genotoxic inconclusive, FLuc modulator 7.57µM* and ELG1 DNA repair inconclusive.
`O=C(NC(=S)Nc1ccccn1)c1ccccc1` gave Rab9 prom act 0.126µM*, NPC1 promoter act 0.316µM*, ELG1 genotoxic 1.64µM*, FLuc modulator 7.57µM* and ELG1 DNA repair inconclusive.
O=C(N/N=C/c1cccc(F)c1)c1c(O)c2c([nH]c1=O)CCCC2 was read as Rab9 prom act 2µM*, NPC1 promoter act 1.58µM*, ELG1 genotoxic inconclusive, SMN2 splice up 12.6µM*, FLuc modulator inconclusive and ELG1 DNA repair inconclusive.
CC(C)C(=O)Nc1ccc(-c2nc3ncccc3o2)cc1 was read as Rab9 prom act 0.501µM*, NPC1 promoter act 0.501µM*, ELG1 genotoxic inconclusive, FLuc modulator 4.26µM* and ELG1 DNA repair inconclusive.
`C=CCc1cccc(C=NNC(=O)CN2CCN(Cc3ccccc3)CC2)c1O` gave Rab9 prom act -32.9%[46.1 µM] and NPC1 promoter act -13.5%[46.1 µM].
`O=C(COC(=O)c1cccnc1Cl)Nc1ccc2c(c1)OCCO2` gave Rab9 prom act -2.5%, NPC1 promoter act -1.8%, ELG1 genotoxic 6.6%, SMN2 splice up 5.2%, FLuc modulator 8.49µM* and ELG1 DNA repair -7.0%.
Screening O=C(NCCc1ccc(Cl)cc1)c1cnc2n(c1=O)CCS2 returned Rab9 prom act inconclusive, NPC1 promoter act 24.6%, ELG1 genotoxic inconclusive, SMN2 splice up inconclusive, FLuc modulator inconclusive and ELG1 DNA repair inconclusive.
`CC(=O)Nc1ccc(NC(=O)CSc2nc3c([nH]c4ccccc43)c(=O)n2-c2ccccc2F)cc1` gave Rab9 prom act 1.8%, NPC1 promoter act -2.7%, ELG1 genotoxic 0.2%, FLuc modulator inconclusive and ELG1 DNA repair 16.4µM*.
CCCc1noc2c1C(c1cc(Br)ccc1F)C(C#N)=C(N)N2 (stereo not given) was read as Rab9 prom act -12.4%, NPC1 promoter act -4.5%, ELG1 genotoxic 0.2%, SMN2 splice up -2.1%, FLuc modulator 1.3% and ELG1 DNA repair 5.1%.
